Inconclusive results are not listed. Where a call stands in place of a potency, no number is given. A number with no mark means an inactive call. Calls of active or inactive are those of the source. Calls come from the whole dose curve; as a rule, active = well fitted curve in the direction sought with a large enough effect; inconclusive = small, poorly fitted or top-dose-only effect, or another doubt; inactive = no such curve, though single readings can be large; an effect the other way counts as inactive or inconclusive.
What was measured:
[1] = target: Rap guanine nucleotide exchange factor 3 (Homo sapiens) (UniProt O95398); assay: Confirmatory qHTS for antagonist of cAMP-regulated guanine nucleotide exchange factor 3 (EPAC1) (AID 1645880); note: nearly all actives have a fitted effect of over 55% in size; note: potency is the fitted concentration of half-maximal effect
Method in brief: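 Nucleotide exchange uses 100 nM EPAC1, 250 nM RAP1B-BODIPY-GDP and 50 uM GDP, with compounds in a concentration-titration series. After 5 min at room temperature, fluorescence (480 nm ex/540 nm em) is read every 5 min for 30 min. Data are normalized to control ATA and DMSO.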

[2] = target: Rap guanine nucleotide exchange factor 3 (Homo sapiens) (UniProt O95398); assay: Confirmatory qHTS for agonist of cAMP-regulated guanine nucleotide exchange factor 3 (EPAC1) (AID 1645881); note: nearly all actives have a fitted effect of over 75% in size; note: potency is the fitted concentration of half-maximal effect;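 for activation: EPAC1 catalysed release of BODIPY-GDP from Rap1B seen as fluorescence loss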
[3] = target: Rap guanine nucleotide exchange factor 4 (Homo sapiens) (UniProt Q8WZA2); assay: Confirmatory qHTS for agonist of cAMP-regulated guanine nucleotide exchange factor 4 (EPAC2) (AID 1645884);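 note: nucleotide exchange releases bodipy-GDP from Rap1 and this lowers its fluorescence; nearly all actives have a fitted effect of over 65% in size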; note: potency is the fitted concentration of half-maximal effect
[4] = target: Rap guanine nucleotide exchange factor 4 (Homo sapiens) (UniProt Q8WZA2); assay: Confirmatory qHTS for antagonist of cAMP-regulated guanine nucleotide exchange factor 4 (EPAC2) (AID 1645885); note: nearly all actives have a fitted effect of over 25% in size; note: potency is the fitted concentration of half-maximal effect
[5] = target: Rap guanine nucleotide exchange factor 3 (Homo sapiens) (UniProt O95398); assay: Counterscreen qHTS for antagonist of cAMP-regulated guanine nucleotide exchange factor 3 (EPAC1) (AID 1645888);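 note: fluorescence loss as bound BODIPY-GDP is released from Rap1B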
Method in brief: (§1)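 Rap1B-BODIPY-GDP 250 nM + GDP 50 uM; cpds 7-pt, final 9.74 nM–152 uM (activator mode) or from 7.32 nM upwards (inhibitor mode); RT; FI 480/540 nm at 5 and 30 min, then ± cAMP, reread.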

[6] = target: Rap guanine nucleotide exchange factor 3 (Homo sapiens) (UniProt O95398); assay: Counterscreen qHTS for agonist of cAMP-regulated guanine nucleotide exchange factor 3 (EPAC1) (AID 1645889); note: nearly all actives have a fitted effect of over 40% in size; note: potency is the fitted concentration of half-maximal effect
Method in brief: as §1

Sequence of Rap guanine nucleotide exchange factor 4 (Homo sapiens) (Q8WZA2 whole entry, looked up): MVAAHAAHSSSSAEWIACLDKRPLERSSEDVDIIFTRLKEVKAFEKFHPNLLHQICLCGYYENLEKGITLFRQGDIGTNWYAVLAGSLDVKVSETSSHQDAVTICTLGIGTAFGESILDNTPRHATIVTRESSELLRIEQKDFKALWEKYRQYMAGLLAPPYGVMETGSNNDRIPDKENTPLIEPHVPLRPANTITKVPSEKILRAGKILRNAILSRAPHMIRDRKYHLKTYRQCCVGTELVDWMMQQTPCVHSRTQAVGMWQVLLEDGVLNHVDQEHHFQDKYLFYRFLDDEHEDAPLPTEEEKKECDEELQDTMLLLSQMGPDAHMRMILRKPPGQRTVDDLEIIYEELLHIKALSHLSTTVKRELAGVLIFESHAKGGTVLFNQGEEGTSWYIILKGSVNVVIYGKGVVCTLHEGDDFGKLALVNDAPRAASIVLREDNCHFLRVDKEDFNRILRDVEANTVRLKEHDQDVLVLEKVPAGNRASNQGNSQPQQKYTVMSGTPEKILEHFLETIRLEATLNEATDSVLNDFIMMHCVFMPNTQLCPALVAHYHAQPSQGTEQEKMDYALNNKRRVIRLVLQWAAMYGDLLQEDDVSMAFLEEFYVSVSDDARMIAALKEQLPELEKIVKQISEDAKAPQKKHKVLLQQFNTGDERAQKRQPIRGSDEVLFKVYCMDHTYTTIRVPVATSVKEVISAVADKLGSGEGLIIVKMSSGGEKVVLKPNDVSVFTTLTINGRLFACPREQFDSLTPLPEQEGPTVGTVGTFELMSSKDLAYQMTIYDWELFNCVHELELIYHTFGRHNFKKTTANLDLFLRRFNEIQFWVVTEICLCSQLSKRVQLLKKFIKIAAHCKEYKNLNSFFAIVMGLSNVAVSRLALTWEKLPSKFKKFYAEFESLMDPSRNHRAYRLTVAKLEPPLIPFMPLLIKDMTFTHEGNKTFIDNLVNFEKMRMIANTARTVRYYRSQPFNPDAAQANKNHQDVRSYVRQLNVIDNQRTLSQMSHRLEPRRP
Sequence of Rap guanine nucleotide exchange factor 3 (Homo sapiens) (O95398 whole entry, looked up): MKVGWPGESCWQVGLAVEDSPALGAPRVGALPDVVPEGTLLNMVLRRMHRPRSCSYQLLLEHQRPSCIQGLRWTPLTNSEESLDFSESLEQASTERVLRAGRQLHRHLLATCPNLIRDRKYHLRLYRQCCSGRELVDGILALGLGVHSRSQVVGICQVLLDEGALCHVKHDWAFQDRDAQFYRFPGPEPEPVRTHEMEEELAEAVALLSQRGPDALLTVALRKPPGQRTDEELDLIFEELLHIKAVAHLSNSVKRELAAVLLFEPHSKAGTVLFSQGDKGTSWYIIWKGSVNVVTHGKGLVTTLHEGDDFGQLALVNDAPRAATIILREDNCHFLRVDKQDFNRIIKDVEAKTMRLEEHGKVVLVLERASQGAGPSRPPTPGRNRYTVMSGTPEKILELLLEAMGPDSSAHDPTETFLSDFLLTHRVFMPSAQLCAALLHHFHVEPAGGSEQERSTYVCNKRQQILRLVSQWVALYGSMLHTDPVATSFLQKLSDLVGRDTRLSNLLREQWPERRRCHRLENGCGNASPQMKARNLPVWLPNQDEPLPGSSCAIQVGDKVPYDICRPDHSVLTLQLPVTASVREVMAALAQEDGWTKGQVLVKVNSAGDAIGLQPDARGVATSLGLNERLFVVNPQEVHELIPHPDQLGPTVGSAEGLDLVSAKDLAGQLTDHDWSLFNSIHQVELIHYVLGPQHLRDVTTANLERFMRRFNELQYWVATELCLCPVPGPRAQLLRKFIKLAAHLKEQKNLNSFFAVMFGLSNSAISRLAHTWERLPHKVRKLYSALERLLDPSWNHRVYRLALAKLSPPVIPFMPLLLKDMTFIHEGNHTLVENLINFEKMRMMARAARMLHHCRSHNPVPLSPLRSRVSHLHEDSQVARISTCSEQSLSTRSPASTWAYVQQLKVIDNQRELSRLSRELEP

In the case of `N/C(=N\N=C/c1ccc(-c2ccc(O)c(C(=O)O)c2)o1)N[N+](=O)[O-]`, the Potency [1] is reported as 4.78 µM (active), the Potency [2] is reported as “inactive” and the Potency [3] is reported as “inactive”.

In the case of `CCCNC(=O)N1[C@H]2CC[C@@H]1C(C(=O)OC)=C(c1ccc(F)cc1OCc1ccccc1)C2`, the Potency [1] is reported as “inactive”, the Potency [2] is reported as “inactive” and the Potency [3] is reported as “inactive”. The Potency [4] was “inactive” and the outcome [5] was “inactive”.

For `Cc1cc(/C=C2\C(=O)NC(=O)N(c3ccc(Cl)cc3)C2=O)c(C)n1-c1sc2c(c1C#N)CCCC2`, the Potency [1] was 11.2 µM (active), the Potency [2] was “inactive” and the activation [3] was 3.87% [at 17.1 µM, percent relative to cAMP agonist control]. The activity change, negative = inhibition [4] was -14.9% [at 12.7 µM] and the activity change, negative = inhibition [5] was -13.5% [at 30.8 µM].

In the case of `CCOC(=O)[C@]12Cc3cc(N(C)C)ccc3[C@H]1N(Cc1ccccc1)C(=O)c1ccccc12`, the Potency [1] is reported as “inactive” and the Potency [2] is reported as “inactive”.

For `CN(C)CC(C(=O)Cc1ccccc1)c1ccccc1` (stereo unspecified), the Potency [1] was “inactive”, the Potency [2] was “inactive” and the Potency [3] was “inactive”. For the same compound, the Potency [4] was “inactive” and the outcome [5] was “inactive”.

`O=C1NCN(c2ccccc2)C12CCN(C(c1cc3ccccc3o1)c1nnnn1C1CCCC1)CC2` (stereo unspecified) was tested, and the Potency [1] was “inactive”, the Potency [2] was “inactive” and the activation [3] was 13.1% [at 17.1 µM, percent relative to cAMP agonist control]. It also gave an activity change, negative = inhibition [4] of -12.5% [at 12.7 µM].

`Cc1ccc(N2C(=O)NC(=O)/C(=C\C=C\c3ccco3)C2=O)cc1` was tested, and the Potency [1] was 42.6 µM (active), the Potency [2] was “inactive” and the Potency [3] was “inactive”. The Potency [4] was “inactive”.

For `COc1ccc(C(=O)C2CN(C)CC2c2ccc(Cl)cc2)cc1` (stereo unspecified), the Potency [1] was “inactive”, the Potency [2] was “inactive” and the activation [3] was 2.15% [at 17.1 µM, percent relative to cAMP agonist control]. For the same compound, the activity change, negative = inhibition [4] was -16.3% [at 12.7 µM], the activity change, negative = inhibition [5] was 7.3% [at 30.8 µM] and the activation [6] was 27.2% [at 30.8 µM].

In the case of `CCCSc1nc2ccccc2c(=O)n1-c1ccccc1OC`, the Potency [1] is reported as “inactive”, the Potency [2] is reported as “inactive” and the Potency [3] is reported as “inactive”. The activity change, negative = inhibition [4] was 34.1% [at 12.7 µM] and the outcome [5] was “inactive”.

For `O=c1[nH]c(O)c(C=Nc2ccccc2Sc2ccccc2)c(=O)[nH]1`, the Potency [1] was “inactive”, the Potency [2] was “inactive” and the Potency [3] was “inactive”. The Potency [4] was “inactive” and the outcome [5] was “inactive”.

`COc1ccc(-n2c(O)c(/C=C/C=Nc3ccccc3)c(=O)[nH]c2=O)cc1` was tested, and the Potency [1] was “inactive”, the Potency [2] was 100 µM (active) and the Potency [3] was 89.1 µM (active). For the same compound, the Potency [4] was 16.9 µM (active), the outcome [5] was “inactive” and the Potency [6] was 35.5 µM (active).

With `Cc1c(NS(=O)(=O)c2ccccc2)ccc([N+](=O)[O-])c1Cl` the Potency [1] was “inactive”, the Potency [2] was “inactive” and the Potency [3] was “inactive”. The Potency [4] was “inactive” and the outcome [5] was “inactive”.

`COC(=O)C1=C(c2ccc3ccccc3c2)C[C@@H]2CC[C@H]1N2C(=O)NC1CC1` was tested, and the Potency [1] was “inactive”, the Potency [2] was “inactive” and the Potency [3] was “inactive”. The Potency [4] was “inactive”, the outcome [5] was “inactive” and the Potency [6] was “inactive”.

With `COCCCn1c(N)c(C(=O)NCCC(C)C)c2nc3ccccc3nc21` the Potency [1] was 56.2 µM (active), the Potency [2] was “inactive” and the activation [3] was 8.34% [at 17.1 µM, percent relative to cAMP agonist control]. The activity change, negative = inhibition [4] was -14.1% [at 12.7 µM] and the activity change, negative = inhibition [5] was 2.52% [at 30.8 µM].

For `O=C1NC(=O)N(Cc2ccccc2)C(=O)/C1=C/C=C/c1ccco1`, the Potency [1] was 44.7 µM (active), the Potency [2] was “inactive” and the activation [3] was 4.26% [at 17.1 µM, percent relative to cAMP agonist control]. For the same compound, the activity change, negative = inhibition [4] was -1.14% [at 12.7 µM] and the activity change, negative = inhibition [5] was -0.901% [at 30.8 µM].

Reference: PubChem BioAssay (NCATS)
